Screens as filed in PubChem.
G9a inh = qHTS Assay for Inhibitors of Histone Lysine Methyltransferase G9a. Histone-lysine N-methyltransferase EHMT2 (Homo sapiens), Q96KQ7. G9a H3K9 monomethylation, AlphaScreen, 2 h. Potency, µM (top dose mostly 102 µM), inactives show at the top dose activity, negative = inhibition, actives largely listed as inhibitors. 350,000 compounds, 8.8% hits; further: on the % scale 0 is the no-effect control and ±100 the full control effect; nearly all actives have a fitted effect of over 75% in size
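G9a (20 nM) was preincubated 15 min with compound, then reacted 2 h at room temperature with 500 nM biotin-H3K9 peptide and 20 µM SAM. Monomethyl-H3K9 detected by AlphaScreen using anti-H3K9me1 antibody.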
HP1b binding inh = HTS for Inhibitors of HP1-beta Chromodomain Interactions with Methylated Histone Tails. Chromobox protein homolog 1 (Homo sapiens), P83916. AlphaScreen HP1-beta / biotin-H3K9me3 peptide binding. Potency, µM (highest dose often 114 µM), inactives show top-dose activity change, negative = inhibition, usual class: inhibitors. 390,000 compounds, 0.56% hits. AID 540317, 2011; further: nearly all actives have a fitted effect of over 70% in size
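HP1-beta protein (50 nM final) preincubated 30 min at room temperature with biotinylated H3(1-18)K9me3 peptide (50 nM) in PBS pH 7.4, 0.01% Tween-20, then compound added for 30 min. AlphaScreen streptavidin donor/nickel chelate acceptor beads (10 ug/mL final), 30 min dark, luminescence read.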
JMJD2A Tudor inh = qHTS Assay for Inhibitors of JMJD2A-Tudor Domain. AlphaScreen JMJD2A-Tudor / H3K4me3 peptide binding. Potency, µM (top dose mostly 114 µM), for the others: at the top dose activity change, negative = inhibition, most hits filed as inhibitors. 390,000 compounds, 4.4% hits. AID 504339, 2011; further: on the % scale 0 is the no-effect control and ±100 the full control effect; nearly all actives have a fitted effect of over 50% in size
Sfp inh = qHTS Assay for Inhibitors of Bacillus subtilis Sfp phosphopantetheinyl transferase (PPTase). 4'-phosphopantetheinyl transferase ffp (Bacillus subtilis), Q9F4F7. Potency, µM, inactives show largest response in the series, negative = inhibition, most hits filed as inhibitors. 310,000 compounds, 3.5% hits. Biochemical Sfp PPTase activity, qHTS;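 further: the enzyme is Sfp with the accession as filed and its product quenches rhodamine fluorescence; 0% = enzyme reaction without inhibitor and -100% = no enzyme wells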
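Step 1, compound plus 15 nM Sfp-PPTase, 15 min, room temperature. Step 2, add rhodamine-CoA (5 uM) and BHQ-2-YbbR (12.5 uM). Step 3, read 525/598 nm fluorescence at 0 and 30 min.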
BAZ2B block = qHTS Assay for Inhibitors of BAZ2B; 360,000 compounds, 4.4% hits; AID 504333, 2011; Potency, µM (doses to about 114 µM), without a hit: top-dose activity change, negative = inhibition, usual class: inhibitors; AlphaScreen BAZ2B-H3K14Ac peptide displacement; further: on the % scale 0 is the no-effect control and ±100 the full control effect; nearly all actives have a fitted effect of over 60% in size
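BAZ2B (50 nM) with biotin-H3(5-23)K14Ac peptide (50 nM) in PBS pH 7.4, 0.01% Tween-20, preformed 30 min, then compound 30 min at room temperature; top concentration 110uM. AlphaScreen streptavidin donor/nickel chelate acceptor beads (10 ug/mL final), 20 min dark, signal read.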
PLK1 PBD block = qHTS for Inhibitors of PLK1-PDB (polo-like kinase 1 - polo-box domain): Primary Screen. Serine/threonine-protein kinase PLK1 (Homo sapiens), P53350. Plk1 PBD binding of FITC phosphopeptide, fluorescence polarization. Potency, µM, for the others: max response, negative = inhibition, most hits filed as inhibitors. 360,000 compounds, 2.8% hits; further: series mostly up to about 57 µM; on the % scale 0 is the no-effect control and ±100 the full control effect; nearly all actives have a fitted effect of over 65% in size
* hit, by the source's call; ? = inconclusive; · = no result shown; ! = a repeat was not active; [ ] = another dose, or the depositor's remark. A selection: hits, their analogues and other compounds. The true share with any hit is near 12%. The call rests on the fitted dose curve; in most records, active means well fitted curve in the direction sought with a large enough effect; inconclusive means small, poorly fitted or top-dose-only effect, or another doubt; inactive means no such curve, though single readings can be large; an effect the other way counts as inactive or inconclusive. Potency means the concentration at half of the fitted maximal effect.

SMILES	G9a inh	HP1b binding inh	JMJD2A Tudor inh	Sfp inh	BAZ2B block	PLK1 PBD block
Cc1cc2c(=O)n(Cc3ccco3)c(SCC(=O)c3ccc(Cl)s3)nc2s1	-26%[12.7 µM]	26%	-28%	18µM*	-9%	-3%
CC[C@]1(c2ccccc2)NC(=O)NC1=O	·	·	·	10%	·	·
CC(=O)c1ccc(N2CCN(CC3CCCCC3)CC2)cc1	50µM*	?	35µM*	-26%	?	-18%
CC(C)(C)n1nnnc1C(c1ccccc1)N1CCc2ccccc2C1 (stereo not given)	?	18%	-6%	4%	10%	-1%
COc1ccc(Oc2coc3cc(OC(=O)c4cccs4)ccc3c2=O)cc1	19%[0.0925 µM]	50%	1%	0%	0%	0%
CCOc1ccc(-n2c(C)c(C(=O)O)c3cc(OC)ccc32)cc1	-3%	16%	-17%	10%	-4%	-10%
N#C/C(=C\c1cc(Br)c(O)c(Br)c1)c1nc2ccccc2c(=O)[nH]1	3%[59 µM]	-18%	?	·	?	·
CCCCCSc1nc2c(c(=O)[nH]c(=O)n2C)n1CC	·	3%	-8%	·	·	21µM*
CC(=O)NC1=NC(=O)/C(=C/c2cc(C)n(-c3cccc(C(=O)O)c3)c2C)S1	20µM*	?	?	40µM*	16µM*	-4%
CC1(C(=O)NS(=O)(=O)C2CC2)CCCN(C(=O)c2ccc(F)c(Cl)c2)C1 (stereo not given)	·	·	·	·	·	2%
CCCN(CCC)c1cc(C)nc2nc(-c3ccc(C(C)(C)C)cc3)nn12	-32%[59 µM]	36%	-14%	·	-1%	·
Brc1ccc(NC(c2ccccc2)c2ccncc2)cc1 (stereo not given)	?	17%	56µM*	-9%	71µM*	?
COc1ccc(OC)c(-n2c(=S)[nH]c3cc(C(=O)NCCCN4CCCC4=O)ccc3c2=O)c1	28µM*	·	·	?	-34%	·
CCCCc1ccc(CC(=O)O)cc1	?	-24%	-14%	?	-34%	30µM*
Cc1nc2c(C)cccc2c(SC(=N)N)c1CC=C(Cl)Cl	7.9µM*	59%	?	?	?	?
O=C1CN(CC(=O)N2CCCCC2)c2ccccc2O1	?	8%	-14%	-4%	-22%	-24%
Cc1nc(N)sc1N=Nc1ccc(Br)cc1	?	-33%	?	-14%	25µM*	-1%
CCCNC(=O)C1(C)CCN(Cc2cccc(OC(=O)c3ccccc3)c2)C1 (stereo not given)	·	·	·	·	·	-13%
OCc1ccccc1CN1CCCCCC1	·	7%	-17%	·	·	-7%
S=C=Nc1cccc(NC(=S)NCCCCNC(=S)Nc2cccc(N=C=S)c2)c1	·	·	·	2%	·	·
CCc1ccc2nc(N(Cc3cccnc3)C(=O)c3cccs3)sc2c1	7%[59 µM]	26%	-8%	·	-5%	·
COc1ccc(CNc2nc3ccccc3n2CCN2CCCCC2)cc1	?	16%	-17%	11%	-29%	-1%
COc1ccc(CNCc2cccc3ccccc23)cc1	·	?	18µM*	-23%	?	2%
Cc1ccc(C(C)C)c(OCC(=O)Nc2ccc3c(c2)nc(CN2CCCC2)n3C)c1	45µM*	20%	?	?	11µM*	-22%
